Data on six compounds can be found in PubChem BioAssay (Tox21).

Experiment [1] can be described thus: qHTS assay to identify aromatase inhibitors - cell viability counter screen (AID 743084).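 Note: cells stimulated with testosterone during compound exposure; nearly all actives have a fitted effect of over 55% in size.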 Note: potency is the fitted concentration of half-maximal effect. A general note: In qHTS, concentration-response curves come from the screen itself.
The target of experiment [2] is Aryl hydrocarbon receptor (Homo sapiens) (UniProt P35869). Briefly: qHTS assay to identify small molecule that activate the aryl hydrocarbon receptor (AhR) signaling pathway (AID 743085).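 Note: HG2L7.5c1 human HepG2 liver cells with stably integrated DRE-driven firefly reporter; series mostly up to about 70 µM; nearly all actives have a fitted effect of over 15% in size.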 The gist of the method:
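Cell line HG2L7.5c1 (human hepatoma, 20× DRE-luc). Plated, 5 h 37C, compound/DMSO added, 24 h 37C. CellTiter-Fluor 30 min 37C → fluorescence; then ONE-Glo 30 min RT → luminescence.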

Experiment [3] can be described thus: qHTS assay to identify small molecule that activate the aryl hydrocarbon receptor (AhR) signaling pathway - cell viability counter screen (AID 743086). Note: nearly all actives have a fitted effect of over 45% in size. Note: potency is the fitted concentration of half-maximal effect. In outline:
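HepG2-AhR-luc (HG2L7.5c1) cells, 4000/well, were preincubated 5 h at 37C, exposed to compound in qHTS format for 24 hr at 37C, then given CellTiter-Fluor for 30 min; viability was read as fluorescence in the reporter wells.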

The target of experiment [4] is Peroxisome proliferator-activated receptor gamma (Homo sapiens) (UniProt P37231). Kind of experiment: qHTS assay to identify small molecule agonists of the peroxisome proliferator-activated receptor gamma (PPARg) signaling pathway (AID 743094; active = well fitted activation curve with a large enough effect in the signal ratio in the repeat runs, not every such curve was filed as active; the % refers to the signal ratio). In outline: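 Fluorescence-based beta-lactamase readout in HEK293H PPARg UAS-bla cells after 17 h compound exposure (37C) and 1 h B/G FRET substrate incubation at room temperature.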

Experiment [5] has the same target. Kind of experiment: qHTS assay to identify small molecule antagonists of the peroxisome proliferator-activated receptor gamma (PPARg) signaling pathway (AID 743191; calls by dose curve; note: series mostly up to about 63 µM; nearly all actives have a fitted effect of over 30% in size). In outline:
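GeneBLAzer PPARg UAS-bla HEK293H cells carrying a UAS-driven beta-lactamase reporter were plated at 3000 cells/well, preincubated 5 h at 37C, then given compound for 17 h at 37C; LiveBLAzer B/G FRET substrate was read after 1 h at room temperature.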

The nature of experiment [6]: qHTS assay for small molecule agonists of the antioxidant response element (ARE) signaling pathway (AID 743202; active = well fitted activation curve with a large enough effect in the signal ratio in the repeat runs, not every such curve was filed as active; the % refers to the signal ratio). In outline: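 Following a 16 h, 37 C exposure of reporter HepG2 cells (ARE-driven beta-lactamase, 2,000 cells/well) to compounds, FRET substrate was applied for 2 h at room temperature and fluorescence intensity recorded.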
Experiment [7] is described as follows: qHTS assay for small molecule agonists of the antioxidant response element (ARE) signaling pathway - cell viability counter screen (AID 743203; calls by dose curve; note: nearly all actives have a fitted effect of over 55% in size). In outline: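 Parallel cytotoxicity read-out for the ARE-bla screen: HepG2 reporter cells, 16 hrs with compounds, then CellTiter-Glo luminescence.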
Experiment [8] in a line: qHTS assay for small molecule activators of the heat shock response signaling pathway - cell viability counter screen (AID 743209). Note: nearly all actives have a fitted effect of over 50% in size. The gist of the method:
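To flag cytotoxic compounds, HSE-bla HeLa cells plated at 1500 cells/well were dosed for 5 h at 37 C, followed by the reporter FRET read and then CellTiter-Glo, with luminescence recorded 30 min after reagent addition.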

A short description of experiment [9]: qHTS assay to identify small molecule agonists of the peroxisome proliferator-activated receptor delta (PPARd) signaling pathway - cell viability counter screen (AID 743211). Note: nearly all actives have a fitted effect of over 55% in size. The gist of the method: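 HEK293H PPARd-bla, 3000 cells/well; 5 h preincubation 37C/5% CO2; cpd in DMSO, 17 h 37C; B/G FRET substrate 2 h RT; CellTiter-Glo 30 min RT, luminescence.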
Experiment [10] concerns the target Peroxisome proliferator-activated receptor delta (Homo sapiens) (UniProt Q03181). Briefly: qHTS assay to identify small molecule agonists of the peroxisome proliferator-activated receptor delta (PPARd) signaling pathway (AID 743212; calls by dose curve). The gist of the method:
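Beta-lactamase reporter read by fluorescence (LiveBLAzer B/G FRET, 2 h, room temperature). Test agents, in DMSO, incubated at 37 C with PPARd-bla HEK293H cells.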

Experiment [11] in a line: qHTS assay to identify small molecule antagonists of the peroxisome proliferator-activated receptor delta (PPARd) signaling pathway - cell viability counter screen (AID 743213). Note: nearly all actives have a fitted effect of over 50% in size. The gist of the method: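 PPARd-bla HEK293H cells (3000/well) got compound plus 300 nM L165041 agonist for 17 h at 37 C. Viability in the same wells came from CellTiter-Glo luminescence after 30 min at room temperature.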

In experiment [12] the target is Peroxisome proliferator-activated receptor delta (Homo sapiens) (UniProt Q03181). Kind of experiment: qHTS assay to identify small molecule antagonists of the peroxisome proliferator-activated receptor delta (PPARd) signaling pathway (AID 743215; active = well fitted inhibition curve with a large enough effect in the signal ratio in the repeat runs, not every such curve was filed as active; the % refers to the signal ratio;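 note: cells stimulated with agonist L165041 at 300 nM final during compound exposure; series mostly up to about 62 µM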). The gist of the method:
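Screen format: qHTS, antagonist mode. HEK293H PPARd-bla cells received compound and 300 nM L165041 (final), 17 h, 37 C. Beta-lactamase detected via FRET substrate fluorescence, 2 h, room temperature.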

Experiment [13] can be described thus: qHTS assay to identify small molecule agonists of the farnesoid-X-receptor (FXR) signaling pathway - cell viability counter screen (AID 743218). Note: nearly all actives have a fitted effect of over 45% in size. In outline: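 Same-well cytotoxicity check on FXR-UAS-bla HEK 293T cells: 5 h attachment, 16 h compound at 37 C, CellTiter-Glo luminescence read at room temperature after 30 min.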
Experiment [14] can be described thus: qHTS assay to identify small molecule antagonists of the farnesoid-X-receptor (FXR) signaling pathway - cell viability counter screen (AID 743221; active = well fitted cell-killing curve with a large enough effect in the repeat runs, not every such curve was filed as active; note: nearly all actives have a fitted effect of over 50% in size). The gist of the method:
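Luminescence from CellTiter-Glo measures cytotoxicity in GeneBLAzer FXR-UAS-bla HEK 293T cells. Cells were exposed to compounds with 50 uM chenodeoxycholic acid (final) for 16 h at 37 C, in wells also used for the reporter readout.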

Experiment [15] concerns the target Vitamin D3 receptor (Homo sapiens) (UniProt P11473). Briefly: qHTS assay to identify small molecule agonists of the vitamin D receptor (VDR) signaling pathway (AID 743222; calls by dose curve). In outline:
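Using LiveBLAzer B/G FRET detection, agonism was scored in VDR-bla cells exposed overnight (16 h, 37C) to DMSO-dissolved compounds; substrate incubation was 2 h at room temperature.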

The target is the same in experiment [16]. Briefly: qHTS assay to identify small molecule antagonists of the vitamin D receptor (VDR) signaling pathway (AID 743223; active = well fitted inhibition curve with a large enough effect in the signal ratio in the repeat runs, not every such curve was filed as active; the % refers to the signal ratio). The gist of the method:
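Antagonist mode uses 1alpha,25-dihydroxyvitamin D3 at 3 nM final as stimulus. VDR-bla cells receive compounds in DMSO, incubate 16 h at 37C, then a beta-lactamase FRET substrate for 2 h at room temperature before fluorescence measurement.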

The nature of experiment [17]: qHTS assay to identify small molecule antagonists of the peroxisome proliferator-activated receptor gamma (PPARg) signaling pathway - cell viability counter screen (AID 743194). Note: nearly all actives have a fitted effect of over 55% in size. In outline:
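PPARg-UAS-bla HEK293H cells were plated, rested 5 h at 37 C, then treated with compounds plus rosiglitazone (50 nM final) for 17 h at 37 C; viability was then read by CellTiter-Glo luminescence after 30 min at room temperature.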

Experiment [18] in a line: qHTS assay for small molecule activators of the heat shock response signaling pathway (AID 743210; active = well fitted activation curve with a large enough effect in the signal ratio in the repeat runs, with a control signal flat, not every such curve was filed as active; the % refers to the signal ratio; note: series mostly up to about 63 µM). The gist of the method: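 Heat shock element–beta-lactamase HeLa reporter cells; qHTS with compounds for 5 h at 37 C; detection by FRET substrate fluorescence after 2.5 h at RT.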
Experiment [19] concerns the target Bile acid receptor (Homo sapiens) (UniProt Q96RI1). Kind of experiment: qHTS assay to identify small molecule agonists of the farnesoid-X-receptor (FXR) signaling pathway (AID 743220; active = well fitted activation curve with a large enough effect in the signal ratio in the repeat runs, not every such curve was filed as active; the % refers to the signal ratio). In outline:
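FXR-UAS-bla HEK 293T cells carrying a UAS-driven beta-lactamase reporter were plated for 5 h at 37C/5% CO2, then exposed to DMSO-dissolved Tox21 10K compounds for 16 h at 37C. A LiveBLAzer B/G FRET substrate was loaded for 2 h at room temperature before fluorescence reading.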

Experiment [20] shares this target. Kind of experiment: qHTS assay to identify small molecule antagonists of the farnesoid-X-receptor (FXR) signaling pathway (AID 743217; active = well fitted inhibition curve with a large enough effect in the signal ratio in the repeat runs, not every such curve was filed as active; the % refers to the signal ratio). In outline:
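Quantitative HTS, beta-lactamase reporter format: FXR-UAS-bla HEK 293T cells co-treated 16 h at 37 °C with compounds and 50 uM final chenodeoxycholic acid, then read by B/G FRET fluorescence.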

The structures appear in SMILES notation. Inconclusive results are not listed. Calls of active or inactive are those of the source. Unless noted, calls come from the whole dose curve; as a rule, active = well fitted curve in the direction sought with a large enough effect in the repeat runs; inconclusive = weak or mixed curves; inactive = no such curve, though single readings can be large; an effect the other way counts as inactive or inconclusive.

Chain of Vitamin D3 receptor (Homo sapiens) (P11473 whole entry, looked up): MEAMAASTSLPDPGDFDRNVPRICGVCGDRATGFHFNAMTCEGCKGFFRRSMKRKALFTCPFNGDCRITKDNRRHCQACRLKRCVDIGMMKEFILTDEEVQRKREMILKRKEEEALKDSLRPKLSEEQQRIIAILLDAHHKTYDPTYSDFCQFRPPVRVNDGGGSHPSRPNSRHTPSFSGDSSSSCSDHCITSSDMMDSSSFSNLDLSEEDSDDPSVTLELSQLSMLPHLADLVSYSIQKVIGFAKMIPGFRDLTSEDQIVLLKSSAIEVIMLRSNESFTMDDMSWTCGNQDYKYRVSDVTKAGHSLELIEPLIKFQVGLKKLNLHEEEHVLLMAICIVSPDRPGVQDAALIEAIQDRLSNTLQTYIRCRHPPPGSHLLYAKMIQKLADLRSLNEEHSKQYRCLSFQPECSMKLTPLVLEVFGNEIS
Chain of Bile acid receptor (Homo sapiens) (Q96RI1 whole entry, looked up): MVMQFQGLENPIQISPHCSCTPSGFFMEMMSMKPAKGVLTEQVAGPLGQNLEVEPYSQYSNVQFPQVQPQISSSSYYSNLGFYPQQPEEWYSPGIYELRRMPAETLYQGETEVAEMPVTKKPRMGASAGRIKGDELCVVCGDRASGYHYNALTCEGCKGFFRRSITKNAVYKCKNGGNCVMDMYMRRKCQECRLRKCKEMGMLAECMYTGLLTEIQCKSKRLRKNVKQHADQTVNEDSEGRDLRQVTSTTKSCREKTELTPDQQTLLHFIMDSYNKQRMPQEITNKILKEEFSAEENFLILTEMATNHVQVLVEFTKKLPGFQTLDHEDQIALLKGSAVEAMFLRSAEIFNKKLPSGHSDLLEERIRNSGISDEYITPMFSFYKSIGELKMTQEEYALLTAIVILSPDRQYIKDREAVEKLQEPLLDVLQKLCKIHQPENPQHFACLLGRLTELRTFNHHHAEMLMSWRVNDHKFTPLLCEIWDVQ
Chain of Peroxisome proliferator-activated receptor delta (Homo sapiens) (Q03181 whole entry, looked up): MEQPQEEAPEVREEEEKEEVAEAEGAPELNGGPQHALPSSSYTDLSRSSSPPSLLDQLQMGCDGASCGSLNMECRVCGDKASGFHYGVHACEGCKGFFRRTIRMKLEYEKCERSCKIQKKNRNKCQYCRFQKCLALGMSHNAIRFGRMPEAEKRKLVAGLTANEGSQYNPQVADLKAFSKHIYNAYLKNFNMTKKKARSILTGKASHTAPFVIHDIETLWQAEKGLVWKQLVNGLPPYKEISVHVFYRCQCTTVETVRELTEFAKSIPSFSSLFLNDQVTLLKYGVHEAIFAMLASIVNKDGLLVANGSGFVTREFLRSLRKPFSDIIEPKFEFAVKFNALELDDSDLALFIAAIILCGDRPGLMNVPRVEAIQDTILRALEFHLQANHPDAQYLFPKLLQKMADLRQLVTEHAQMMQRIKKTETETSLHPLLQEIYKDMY
Chain of Peroxisome proliferator-activated receptor gamma (Homo sapiens) (P37231 whole entry, looked up): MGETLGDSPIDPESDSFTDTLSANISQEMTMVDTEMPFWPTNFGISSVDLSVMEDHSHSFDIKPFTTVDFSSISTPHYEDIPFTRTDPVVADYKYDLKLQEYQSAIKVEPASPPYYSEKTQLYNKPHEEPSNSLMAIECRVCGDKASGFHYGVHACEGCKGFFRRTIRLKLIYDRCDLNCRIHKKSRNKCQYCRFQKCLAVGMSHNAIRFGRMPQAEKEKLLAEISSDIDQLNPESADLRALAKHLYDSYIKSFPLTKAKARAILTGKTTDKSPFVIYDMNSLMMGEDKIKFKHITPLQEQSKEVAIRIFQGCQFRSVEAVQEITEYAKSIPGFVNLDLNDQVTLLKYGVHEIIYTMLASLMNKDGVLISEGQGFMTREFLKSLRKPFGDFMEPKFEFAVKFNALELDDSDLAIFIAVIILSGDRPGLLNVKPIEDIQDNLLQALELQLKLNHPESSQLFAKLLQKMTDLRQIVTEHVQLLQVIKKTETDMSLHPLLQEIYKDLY
Chain of Aryl hydrocarbon receptor (Homo sapiens) (P35869 whole entry, looked up): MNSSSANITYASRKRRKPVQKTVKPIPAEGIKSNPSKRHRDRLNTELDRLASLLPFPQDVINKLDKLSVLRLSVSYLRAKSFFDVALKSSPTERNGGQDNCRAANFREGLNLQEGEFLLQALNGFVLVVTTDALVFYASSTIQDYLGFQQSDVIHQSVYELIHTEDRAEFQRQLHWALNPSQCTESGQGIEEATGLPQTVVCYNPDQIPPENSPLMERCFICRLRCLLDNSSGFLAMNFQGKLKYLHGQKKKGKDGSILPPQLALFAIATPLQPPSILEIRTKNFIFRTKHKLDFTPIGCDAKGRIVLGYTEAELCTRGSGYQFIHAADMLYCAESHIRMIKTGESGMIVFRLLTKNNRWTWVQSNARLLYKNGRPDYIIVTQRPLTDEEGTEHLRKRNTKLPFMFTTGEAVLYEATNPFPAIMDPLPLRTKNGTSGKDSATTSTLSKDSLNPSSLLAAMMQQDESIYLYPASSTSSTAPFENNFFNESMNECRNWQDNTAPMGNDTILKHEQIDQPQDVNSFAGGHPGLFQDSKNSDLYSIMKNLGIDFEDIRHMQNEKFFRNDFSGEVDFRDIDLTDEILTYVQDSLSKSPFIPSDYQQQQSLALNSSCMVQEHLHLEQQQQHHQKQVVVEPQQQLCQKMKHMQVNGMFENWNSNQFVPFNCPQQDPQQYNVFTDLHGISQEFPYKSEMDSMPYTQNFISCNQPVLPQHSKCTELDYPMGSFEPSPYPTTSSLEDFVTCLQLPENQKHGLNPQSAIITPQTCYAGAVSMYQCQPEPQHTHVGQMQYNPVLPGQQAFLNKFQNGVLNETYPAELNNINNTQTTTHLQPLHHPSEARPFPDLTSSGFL

As for `O=[N+]([O-])c1ccc2[nH]ncc2c1`, the Potency entry in [1], in [2], in [3], in experiment [4], in experiment [5] and in experiment [6] was “inactive” throughout. The Potency entry in [7], in [8], in [9], in experiment [10], in experiment [11] and in experiment [12] was “inactive” in each case. Further, the Potency entry in [13], in experiment [14] and in [15] was “inactive” throughout. The outcome in experiment [16] was inactive.
With `Nc1cccc([N+](=O)[O-])c1`, the Potency entry in experiment [1], in [2], in experiment [3], in experiment [4], in experiment [5] and in [17] was “inactive” each time. In addition, the Potency result in experiment [6], in [7], in [18], in experiment [9], in experiment [10] and in experiment [11] was “inactive” each time. Moreover, the Potency entry in experiment [12], in [13], in [19] and in experiment [14] was “inactive” each time.
Regarding `CCOc1ccc(N=Nc2ccc(/C=C/c3ccc(N=Nc4ccc(OCC)cc4)cc3S(=O)(=O)O)c(S(=O)(=O)O)c2)cc1`, the values for the Potency in [1] and in experiment [3] were 26.9 µM (active) and 19 µM (active), respectively. Also, the Potency entry in [2], in [4], in experiment [5], in [17], in [7] and in experiment [8] was “inactive” in each case. Moreover, the Potency result in [18], in [9], in [10], in experiment [11], in [12] and in experiment [13] was “inactive” each time. The Potency result in experiment [14] and in experiment [15] was “inactive” throughout. The outcome in [16] was inactive.
For `C=C(C)C(=O)OCC`, the Potency entry in experiment [1], in experiment [2], in [3], in [4], in experiment [5] and in [6] was “inactive” throughout. Also, the Potency result in [7], in experiment [8], in [18], in experiment [10], in experiment [12] and in experiment [20] was “inactive” in each case. Moreover, the Potency result in experiment [13], in experiment [19], in [14] and in experiment [15] was “inactive” each time. The result in [16] was inactive.
As for `C[C@@H](c1ncncc1F)C(O)(Cn1cncn1)c1ccc(F)cc1F` (some centres not stated), the Potency result in experiment [1], in experiment [2], in experiment [3], in experiment [4], in [17] and in experiment [6] was “inactive” throughout. Moreover, the Potency entry in experiment [7], in [8], in experiment [9], in experiment [10], in experiment [11] and in experiment [12] was “inactive” in each case. Besides, the Potency result in experiment [13] and in experiment [14] was “inactive” in each case.
As to `C=CCOc1ccccc1OCC(O)CNC(C)C` (configuration not stated), the Potency entry in experiment [1], in experiment [2], in experiment [3], in experiment [4], in [17] and in experiment [6] was “inactive” throughout. Further, the Potency entry in experiment [7], in [8], in experiment [18], in experiment [9], in [12] and in [20] was “inactive” in each case. The Potency entry in experiment [13], in [19], in experiment [14] and in [15] was “inactive” in each case. Moreover, the result in [16] was inactive.
